According to PubChem BioAssay AID1209 (Sanford-Burnham Center for Chemical Genomics, 2008):
The campaign covered roughly 190,000 compounds. About 810 (0.43%) were called active. For the sample, actives were picked, then their nearest neighbours and some compounds at random. A number with no mark means an inactive call. Cut-off read from the data, not from the text of the source: active = inhibition above about 50%; inactive = the rest.

target: Mannose-6-phosphate isomerase (Homo sapiens) (UniProt P34949); test: MPI enzyme activity inhibition – biochemical, fluorescence intensity, coupled assay, primary screen (AID 1209); conditions: purified PMI enzyme, at 20 µM, hits give high values;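 note: plate controls were DMSO vehicle for no effect and wells lacking substrate for full effect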
Sequence (P34949 whole entry, looked up): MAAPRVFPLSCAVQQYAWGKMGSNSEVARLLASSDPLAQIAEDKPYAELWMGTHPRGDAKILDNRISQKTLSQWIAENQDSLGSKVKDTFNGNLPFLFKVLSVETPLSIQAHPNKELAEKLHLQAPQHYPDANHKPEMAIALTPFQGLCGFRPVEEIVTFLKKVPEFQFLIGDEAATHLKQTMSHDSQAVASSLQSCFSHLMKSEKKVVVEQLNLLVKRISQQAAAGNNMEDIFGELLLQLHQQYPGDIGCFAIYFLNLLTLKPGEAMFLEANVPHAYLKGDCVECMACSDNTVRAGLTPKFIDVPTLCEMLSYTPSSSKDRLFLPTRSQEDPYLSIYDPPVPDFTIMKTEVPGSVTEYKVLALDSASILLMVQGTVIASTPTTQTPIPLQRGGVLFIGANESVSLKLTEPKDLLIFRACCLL

Structure (SMILES) | inhibition
Cc1conc1NC(c1cccs1)c1ccc2cccnc2c1O (configuration not stated) | 13%
Cc1ccc(C2=[N+]([O-])C3(CCCCC/C3=N\NC(N)=O)N(O)C2(C)C)o1 (configuration not stated) | -4.7%
COc1ccccc1NS(=O)(=O)c1cc(NC(=O)CCC2CCCC2)ccc1N1CCOCC1 | 2.1%
Cc1ccccc1-c1cc(C(=O)Nc2sc(C(=O)OC(C)C)c(C)c2C#N)c2ccccc2n1 | 61.2% (active)
Cc1nc2ccc(NC(=S)NCCCO)cc2nc1C | -27.3%
COc1ccc(/C=N/Nc2cc(OC)ncn2)cc1 | 14.3%
O=C(O)CC1S/C(=N/N=C/c2ccc(-c3ccc(Cl)c([N+](=O)[O-])c3)o2)NC1=O (configuration not stated) | -9%
Cc1cc(=O)c2cc(Br)ccc2[nH]1 | 0.3%
CCOC(=O)c1c(C)c(C(=O)NCc2ccccc2OC)c(C)n1C | 11.8%
Cc1ccc(S(=O)(=O)Nc2cnc3ccccc3c2)cc1 | 3.8%
CCOc1ccc(/C=C/C(O)=C2/C(=O)NC3(C)CC2c2ccccc2O3)cc1OC (configuration not stated) | -21.3%
Cc1ccccc1NC(=S)Nc1cccc2cnccc12 | 60.5% (active)
CC(C)=C1SC(N2CCN(c3ccc(Cl)cc3)CC2)=NC1=O | 0.9%
O=Cc1cn(-c2ccc(F)cc2)c2ccccc12 | 4.3%
CC(=O)OCCCNc1cc(Sc2ccc(Cl)cc2)c2nonc2c1[N+](=O)[O-] | 30.1%
O=C(CSCC(=O)N1CCOCC1)Nc1ccccc1 | -11.1%
O=C(c1cnn2c(C(F)F)cc(C3CC3)nc12)N1CCCC1 | -5.5%
COCCN(CC(=O)NCC1CCCO1)C(=O)CCC(=O)Nc1cc(C)ccn1 (configuration not stated) | -12.3%
Cc1cc(C)n2nc(CCc3nc4nc(C)cc(C)n4n3)nc2n1 | -4.4%
CC1=NN(c2ccccc2)C(=O)/C1=C/C=C/C=C/N(C)C | 50.1% (active)
O=C(NCc1ccco1)c1ccccc1-c1ccc(C(F)(F)F)cc1 | 4.9%
O=c1[nH]c(-c2ccncc2)nc2ccccc12 | 71.3% (active)
O=c1[nH]c2cc3c(cc2cc1CN(Cc1cccnc1)C(=S)NCc1ccco1)OCO3 | 53.9% (active)
CC(NC(=O)COC(=O)c1ccco1)c1ccccc1 (configuration not stated) | 6.4%
CCOC(=O)CC(NC(=O)Cc1ccccc1)c1ccccc1Cl (configuration not stated) | 13.1%
Cc1c(Br)c(=O)oc2c(Br)c(O)c(O)cc12 | 12.8%
O=C(CCc1nc2ccccc2[nH]c1=O)OCC(=O)c1ccc(Cl)cc1 | 2.3%
